Inconclusive results are not listed. Entries that show only a call come without a potency. Unmarked numbers belong to inactive results. Calls of active or inactive are those of the source. Unless noted, the call rests on the fitted dose curve; in most records, active means well fitted curve in the direction sought with a large enough effect in the repeat runs; inconclusive means weak or mixed curves; inactive means no such curve, though single readings can be large; an effect the other way counts as inactive or inconclusive.
Key:
[1] = tested on: thyroid hormone receptor (rat, GH3 cells); assay: qHTS assay to identify small molecule agonists of the thyroid receptor (TR) signaling pathway (AID 743066; calls by dose curve; further: potency means the concentration at half of the fitted maximal effect)
[2] = molecular target: Estrogen receptor (Homo sapiens) (UniProt P03372); assay: qHTS assay to identify small molecule antagonists of the estrogen receptor alpha (ER-alpha) signaling pathway (AID 743069; active means well fitted curve in the direction sought with a large enough effect in the signal ratio in the repeat runs, not every such curve was filed as active; the % refers to the signal ratio)
Procedure, shortened: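 Estradiol-stimulated ER-alpha-UAS-bla HEK293 cells, 18 hr compound exposure at 37C. LiveBLAzer B/G substrate, 2 hr RT, fluorescence read.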

[3] = qHTS assay to identify small molecule antagonists of the estrogen receptor alpha (ER-alpha) signaling pathway - cell viability counter screen (AID 743074; calls by dose curve;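 further: HEK293 cells carrying ER-alpha-UAS-bla reporter stimulated with 17beta-estradiol; nearly all actives have a fitted effect of over 45% in size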)
[4] = molecular target: Estrogen receptor (Homo sapiens) (UniProt P03372); assay: qHTS assay to identify small molecule agonists of the estrogen receptor alpha (ER-alpha) signaling pathway (AID 743075; calls by dose curve;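 further: HEK293 GripTite cells with ER-alpha and UAS-driven beta-lactamase reporter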; further: potency means the concentration at half of the fitted maximal effect)
[5] = molecular target: Estrogen receptor (Homo sapiens) (UniProt P03372); assay: qHTS assay to identify small molecule agonists of the estrogen receptor alpha (ER-alpha) signaling pathway using the BG1 cell line (AID 743079); further: nearly all actives have a fitted effect of over 20% in size; further: potency means the concentration at half of the fitted maximal effect
[6] = qHTS assay to identify small molecule antagonists of the estrogen receptor alpha (ER-alpha) signaling pathway using the BG1 cell line (AID 743080; calls by dose curve; further: series mostly up to about 70 µM; nearly all actives have a fitted effect of over 25% in size)
Procedure, shortened: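 Antagonist mode: compounds in DMSO were pinned onto BG1-Luc-4E2 cells alongside 17beta-estradiol agonist, incubated 21.5 h, and ERE-driven luciferase measured with ONE-Glo. Cytotoxicity was multiplexed using CellTiter-Fluor fluorescence.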

[7] = qHTS assay to identify small molecule antagonists of the estrogen receptor alpha (ER-alpha) signaling pathway using the BG1 cell line - cell viability counter screen (AID 743081);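 further: compound given together with 17beta-estradiol as the ER stimulus; series mostly up to about 70 µM; nearly all actives have a fitted effect of over 45% in size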
[8] = molecular target: Aromatase (Homo sapiens) (UniProt P11511); assay: qHTS assay to identify aromatase inhibitors (AID 743083); further: series mostly up to about 70 µM; nearly all actives have a fitted effect of over 55% in size
[9] = qHTS assay to identify aromatase inhibitors - cell viability counter screen (AID 743084);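 further: cells stimulated with testosterone during compound exposure; nearly all actives have a fitted effect of over 55% in size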; further: potency means the concentration at half of the fitted maximal effect

Chain of Estrogen receptor (Homo sapiens) (P03372 whole entry, looked up): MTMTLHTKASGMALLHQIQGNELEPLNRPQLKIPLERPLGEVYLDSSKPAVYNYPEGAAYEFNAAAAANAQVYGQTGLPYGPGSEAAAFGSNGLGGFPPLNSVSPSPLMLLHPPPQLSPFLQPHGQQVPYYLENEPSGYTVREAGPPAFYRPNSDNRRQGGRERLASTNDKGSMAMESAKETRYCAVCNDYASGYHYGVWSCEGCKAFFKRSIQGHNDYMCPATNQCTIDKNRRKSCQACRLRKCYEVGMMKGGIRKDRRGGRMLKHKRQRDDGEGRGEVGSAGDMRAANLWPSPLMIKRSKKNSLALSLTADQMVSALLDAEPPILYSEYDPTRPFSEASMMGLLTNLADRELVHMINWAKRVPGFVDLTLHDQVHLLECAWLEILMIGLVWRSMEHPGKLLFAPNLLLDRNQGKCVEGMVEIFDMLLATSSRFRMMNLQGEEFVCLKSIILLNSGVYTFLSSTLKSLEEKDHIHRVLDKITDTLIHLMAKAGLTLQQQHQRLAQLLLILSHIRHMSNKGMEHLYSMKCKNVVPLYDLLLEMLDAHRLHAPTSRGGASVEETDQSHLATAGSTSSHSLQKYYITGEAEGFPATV
Chain of Aromatase (Homo sapiens) (P11511 whole entry, looked up): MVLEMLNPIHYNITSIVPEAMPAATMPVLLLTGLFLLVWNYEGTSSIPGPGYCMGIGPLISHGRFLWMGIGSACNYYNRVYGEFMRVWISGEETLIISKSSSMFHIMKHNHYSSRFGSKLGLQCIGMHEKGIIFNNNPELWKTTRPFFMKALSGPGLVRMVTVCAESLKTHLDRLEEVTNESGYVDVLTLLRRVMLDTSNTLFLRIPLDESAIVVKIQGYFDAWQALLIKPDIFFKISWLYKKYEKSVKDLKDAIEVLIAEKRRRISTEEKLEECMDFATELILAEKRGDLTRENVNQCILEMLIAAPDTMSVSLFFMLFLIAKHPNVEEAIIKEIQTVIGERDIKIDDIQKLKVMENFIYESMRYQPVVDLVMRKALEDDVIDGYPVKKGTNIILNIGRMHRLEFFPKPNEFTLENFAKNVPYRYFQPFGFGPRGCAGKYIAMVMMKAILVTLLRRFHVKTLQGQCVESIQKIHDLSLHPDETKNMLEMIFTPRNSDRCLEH

| Compound | Potency [1] | Potency [2] | Potency [3] | Potency [4] | Potency [5] | outcome [6] | outcome [7] | outcome [8] | Potency [9] |
| --- | --- | --- | --- | --- | --- | --- | --- | --- | --- |
| COC(OC)C(C)c1ccccc1 (centres undefined) | inactive | inactive | inactive | inactive | inactive | inactive | inactive | inactive | inactive |
| COc1ccc(NS(=O)(=O)c2ccc(N)cc2)nn1 | inactive | inactive | inactive | inactive | inactive | inactive | inactive | inactive | inactive |
| CCCO | inactive | inactive | inactive | inactive | inactive | inactive | inactive | inactive | inactive |
| NC(=O)C1(N2CCCCC2)CCN(CCCC(=O)c2ccc(F)cc2)CC1 | inactive | inactive | inactive | inactive | inactive | inactive | inactive | inactive | inactive |
| CC(C)CCCC(C)CC=O (centres undefined) | inactive | inactive | inactive | inactive | inactive | inactive | inactive | inactive | inactive |
| O=C(COCCOCCOCC(=O)Nc1c(I)cc(I)c(C(=O)O)c1I)Nc1c(I)cc(I)c(C(=O)O)c1I | inactive | inactive | inactive | inactive | inactive | inactive | inactive | inactive | inactive |
| Nc1ccc(/C=C/c2ccc(N)cc2S(=O)(=O)O)c(S(=O)(=O)O)c1 | inactive | inactive | inactive | inactive | inactive | inactive | inactive | inactive | inactive |
| CC(Cl)COP(=O)(OCC(C)Cl)OCC(C)Cl (centres undefined) | inactive | inactive | inactive | inactive | inactive | inactive | inactive | inactive | inactive |
| CCC(C)N (centres undefined) | inactive | inactive | inactive | inactive | inactive | inactive | inactive | inactive | inactive |
| C[C@H](CCC(=O)O)[C@H]1CC[C@H]2[C@@H]3[C@H](O)C[C@@H]4C[C@H](O)CC[C@]4(C)[C@H]3C[C@H](O)[C@]12C | inactive | inactive | inactive | inactive | inactive | inactive | inactive | inactive | inactive |
| CCCCCCCC/C=C\CCCCCCCC(=O)OC[C@@H](O)[C@H]1OC[C@H](O)[C@H]1O | inactive | inactive | inactive | inactive | inactive | inactive | inactive | inactive | inactive |
| Cc1ccccc1C | – | inactive | inactive | inactive | inactive | inactive | inactive | inactive | inactive |
| O=C(Nc1cccc(C2=NCCN2)c1)Nc1cccc(C2=NCCN2)c1 | – | inactive | inactive | inactive | – | inactive | inactive | inactive | inactive |
| C[C@H](CCC(=O)NCC(=O)O)[C@H]1CC[C@H]2[C@@H]3[C@H](O)C[C@@H]4C[C@H](O)CC[C@]4(C)[C@H]3C[C@H](O)[C@]12C | 74.8 µM (active) | – | inactive | – | – | – | inactive | inactive | inactive |
| OC(CCN1CCCCC1)(c1ccccc1)c1ccccc1 | inactive | inactive | inactive | inactive | inactive | inactive | – | inactive | inactive |
| Cc1cccc(NC(=S)N(C)C)c1 | inactive | – | inactive | – | – | – | inactive | – | – |
| O=S(=O)(O)SSS(=O)(=O)O | inactive | – | inactive | – | – | – | inactive | inactive | inactive |
| CCN(CCO)c1cccc(C)c1 | – | – | inactive | inactive | inactive | inactive | inactive | inactive | inactive |
| C=C(C)[C@@H]1CC[C@@H](C)C[C@@H]1O | – | – | inactive | – | – | – | inactive | inactive | inactive |
| COc1ccc(N=Nc2cc(C)c(N=Nc3ccc(S(=O)(=O)O)cc3)cc2OC)cc1 | – | – | inactive | – | – | – | – | inactive | 48.6 µM (active) |
| CCCCCC1CCCC(=O)O1 (centres undefined) | inactive | – | inactive | – | – | – | inactive | inactive | inactive |
| O=C(O)C(=O)Nc1cccc(-c2nn[nH]n2)c1 | inactive | – | inactive | – | – | – | – | inactive | inactive |
| O=C(O)c1ccccc1C(=O)Nc1ccc(S(=O)(=O)Nc2nccs2)cc1 | inactive | – | inactive | – | – | – | inactive | inactive | inactive |
| CC(C)(CO)[C@@H](O)C(=O)NCCCO | – | inactive | inactive | inactive | inactive | inactive | inactive | inactive | inactive |

| Compound | Potency [1] | Potency [2] | Potency [3] | Potency [4] | Potency [5] | outcome [6] | outcome [7] | outcome [8] | Potency [9] |
| --- | --- | --- | --- | --- | --- | --- | --- | --- | --- |
| CCCCCCCCC(=O)OCC | inactive | inactive | inactive | inactive | inactive | inactive | inactive | inactive | inactive |
| Cc1oc(=O)oc1CN1CCN(c2cc3c(cc2F)c(=O)c(C(=O)O)c2n3C(C)S2)CC1 (centres undefined) | inactive | – | inactive | 23.9 µM [activator] (active) | 8.41 µM (active) | inactive | inactive | inactive | inactive |
| CCOC(=O)CCc1ccccc1 | inactive | – | inactive | – | – | – | inactive | inactive | inactive |
| BrC/C=C/CBr | inactive | – | inactive | – | – | – | inactive | inactive | inactive |
| CCNC(=O)/C=C/c1cccc(Br)c1 | – | – | inactive | – | – | – | inactive | inactive | inactive |
| NS(=O)(=O)c1ccccc1OC(F)(F)F | – | – | inactive | – | – | – | inactive | inactive | inactive |
| CCCCC/C=C/CC(=O)OC | – | – | inactive | – | – | – | inactive | inactive | inactive |
| CCCCC[Si](OCC)(OCC)OCC | – | – | inactive | – | – | – | inactive | inactive | inactive |
| CC(=O)Nc1ccc(C)cc1 | inactive | inactive | inactive | inactive | – | inactive | inactive | inactive | inactive |
| c1ccc(CNc2ncnc3nc[nH]c23)cc1 | inactive | – | inactive | – | – | – | inactive | – | – |
| CCCCCCCCCCCCCCCCI | inactive | – | inactive | – | – | – | inactive | inactive | inactive |
| O=c1cc(O)c(Cl)c[nH]1 | – | – | inactive | – | – | – | inactive | inactive | inactive |
| COCCOCCOCCOC | inactive | – | inactive | – | – | – | inactive | inactive | inactive |
| C/C=C(\C)C(=O)OCC/C=C\CC | inactive | – | inactive | – | – | – | inactive | – | – |
| O=C1CC[C@H](C(=O)N2CCCCC2)N1 | – | – | – | inactive | inactive | inactive | – | inactive | inactive |
| Nc1ccc(S(=O)(=O)Nc2ccccn2)cc1 | – | inactive | inactive | inactive | inactive | inactive | inactive | inactive | inactive |
| C=CCOc1c(Br)cc(C(C)(C)c2cc(Br)c(OCC=C)c(Br)c2)cc1Br | – | inactive | inactive | inactive | inactive | inactive | inactive | inactive | inactive |
| Nc1c(NC/C=C\COc2cc(CN3CCCCC3)ccn2)c(=O)c1=O | – | – | inactive | – | – | – | – | inactive | 13.3 µM (active) |
| NCCc1ccn[nH]1 | – | inactive | inactive | inactive | inactive | inactive | inactive | inactive | inactive |
| CNCc1ccccc1 | inactive | – | inactive | – | – | – | inactive | inactive | inactive |
| CCCCCCCCOC(C)=O | inactive | inactive | inactive | inactive | inactive | inactive | inactive | inactive | inactive |
| C=COCCOCCOC=C | inactive | – | inactive | – | – | – | inactive | inactive | inactive |
| Oc1ccccc1Cc1ccccc1O | inactive | – | – | – | inactive | inactive | inactive | inactive | inactive |
